Screens deposited in PubChem by National Center for Advancing Translational Sciences (NCATS).
ELG1 genotox: qHTS screen for small molecules that induce genotoxicity in human embryonic kidney (HEK293T) cells expressing luciferase-tagged ELG1. AID 504466, 2011. HEK293T ELG1-luciferase reporter, luminescence, 16 h. Potency, µM (series often up to 46 µM), without a hit: at the highest dose activity change, positive = activation, hits mostly activators. 330,000 compounds, 1.3% hits; note: % of control where 0% means no effect; nearly all actives have a fitted effect of over 60% in size
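Genotoxic stress is detected as increased luminescence from luciferase-tagged ELG1 in HEK293T cells, measured with ONE-Glo after a 16 hr treatment at 37 °C.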
SMN2 splice enh: qHTS Assay for Enhancers of SMN2 Splice Variant Expression | HEK293 SMN2-luciferase splicing reporter, luminescence, 30-36 h | Potency, µM (top dose mostly 46.1 µM), without a hit: at the top dose activity change, positive = activation, hits mostly activators | 210,000 compounds, 2.8% hits; note: % of control where 0% means no effect; nearly all actives have a fitted effect of over 55% in size
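qHTS luciferase splicing reporter: luminescence rises when SMN2 exon 7 is included in transfected HEK293 cells. Compound exposure lasted 30-36 h at 37C, with 4.5 mM final sodium butyrate as control, followed by a ONE-Glo read.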
NPC1 prom act: qHTS Assay for NPC1 Promoter Activators. Potency, µM (top dose mostly 9.22 µM), for inactives: at the top dose activation, usual class: activators. AID 485313, 2010. 320,000 compounds, 2.4% hits. Huh7 NPC1 promoter luciferase reporter, 24 h; note: % of control where 0% means no effect; nearly all actives have a fitted effect of over 60% in size
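Luminescence read-out of NPC1 promoter-driven luciferase in stably transfected Huh7 cells; compounds delivered in DMSO and left 24 h at 37C, 5% CO2, qHTS titration format.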
FLuc modulator: qHTS profiling assay for firefly luciferase inhibitor/activator using purifed enzyme and Km concentrations of substrates (counterscreen for miR-21 project) | Luciferin 4-monooxygenase (Photinus pyralis), P08659 | purified FLuc, Km substrates, luminescence inhibition | Potency, µM (top dose mostly 57.5 µM), for the others: at the highest dose activity change, negative = inhibition, usual class: inhibitors | 360,000 compounds, 6.9% hits;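 note: plate controls were vehicle for no effect and reference inhibitor for full effect; nearly all actives have a fitted effect of over 55% in size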
Target sequence (P08659 whole entry, looked up): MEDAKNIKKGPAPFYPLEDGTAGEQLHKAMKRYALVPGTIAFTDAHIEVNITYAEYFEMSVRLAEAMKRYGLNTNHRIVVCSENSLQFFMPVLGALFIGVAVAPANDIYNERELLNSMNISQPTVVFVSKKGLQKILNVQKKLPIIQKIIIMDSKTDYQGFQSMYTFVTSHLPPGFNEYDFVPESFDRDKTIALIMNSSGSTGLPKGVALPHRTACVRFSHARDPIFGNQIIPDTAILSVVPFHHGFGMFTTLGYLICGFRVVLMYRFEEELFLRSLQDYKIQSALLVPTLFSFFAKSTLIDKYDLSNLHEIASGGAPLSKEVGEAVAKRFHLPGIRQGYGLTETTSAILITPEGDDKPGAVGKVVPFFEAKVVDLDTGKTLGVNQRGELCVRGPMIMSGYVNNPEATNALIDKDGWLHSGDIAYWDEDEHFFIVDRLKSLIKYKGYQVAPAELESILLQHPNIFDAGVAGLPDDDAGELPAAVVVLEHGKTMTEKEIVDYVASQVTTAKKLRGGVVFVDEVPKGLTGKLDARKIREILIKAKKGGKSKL
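Biochemical qHTS of compounds, final roughly 60 µM downward over six points, against 10 nM purified firefly luciferase using Km concentrations of substrates (10 uM D-luciferin, 10 uM ATP) in Tris acetate pH 7.5 buffer; luminescence output.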
ELG1 DNA repair: qHTS screen for small molecules that inhibit ELG1-dependent DNA repair in human embryonic kidney (HEK293T) cells expressing luciferase-tagged ELG1 | AID 504467, 2011 | 330,000 compounds, 2.3% hits | HEK293T ELG1-luciferase reporter, luminescence, 16 h; DNA damage induced by 5-fluorouridine | Potency, µM (doses to about 46.1 µM), inactives show top-dose activity change, negative = inhibition, usual class: inhibitors; note: % is set by controls: 0 for no effect and ±100 for the full control effect; nearly all actives have a fitted effect of over 55% in size
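HEK293T cells expressing luciferase-tagged ELG1 (2,000/well) received 5-Fluorouridine plus compound or DMSO for 16 hr at 37 °C. Luciferase was read by ONE-Glo luminescence after 30 min at room temperature.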
Rab9 prom act: qHTS Assay for Rab9 Promoter Activators; Huh7 Rab9 promoter-luciferase reporter, luminescence, 24 h; Potency, µM (doses to about 9.22 µM), for inactives: top-dose activation, negative = inhibition, most hits filed as activators; 320,000 compounds, 2.8% hits; AID 485297, 2010; note: % of control where 0% means no effect; nearly all actives have a fitted effect of over 60% in size
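Huh7 cells stably carrying a Rab9 promoter-luciferase reporter, 1500 cells per well in OP-MEM I with 10% FBS, treated with compound 24 hours at 37C. Luciferase activity read by luminescence after 10 minutes with Amplite reagent.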
Numbers without * were called inactive; ? = inconclusive; . = no result shown; [ ] = another dose, or the depositor's remark. The list is not random: actives were taken first. Their share in the collection is about 9.4%. Calls come from the whole dose curve; as a rule, active = well fitted curve in the direction sought with a large enough effect; inconclusive = small, poorly fitted or top-dose-only effect, or another doubt; inactive = no such curve, though single readings can be large; an effect the other way counts as inactive or inconclusive. Potency is the fitted concentration of half-maximal effect.

SMILES	ELG1 genotox	SMN2 splice enh	NPC1 prom act	FLuc modulator	ELG1 DNA repair	Rab9 prom act
COc1cccc(OC)c1C(=O)Nc1ccc(S(=O)(=O)Nc2nccc(C)n2)cc1	.	3%	.	5%	.	.
COc1ccccc1N1CCN(c2ccc(NC(=O)c3ccc(C)cc3)cc2C(=O)O)CC1	.	.	.	-14%	.	.
Cc1ccc(S(=O)(=O)Nc2cccc(-c3ccc4nnc(C)n4n3)c2)s1	21µM*	13µM*	-12%	2%	?	1%
O=C(NCCc1ccccc1F)c1cccc2cccnc12	?	.	3.2µM*	17µM*	?	1.8µM*
COc1cc(NC(=O)c2ccc3c(c2)OCO3)c2ncccc2c1	6%	-63%	15%	1.9µM*	?	10%
COc1ccc(C(=O)COc2ccccc2C#N)cc1	?	.	2.8µM*	?	?	3.2µM*
COc1cc(NC(=O)CN2Cc3ccccc3C2=O)cc(OC)c1OC	.	.	.	2%	.	.
CCOc1cccc(NC(=O)/C(C#N)=C\c2cccnc2)c1	2%	-7%	-2%	?	9%	-1%
Cc1sc(NC(=O)C2=COCCO2)c(C(N)=O)c1C	28%	.	14%	17µM*	?	22%
CCC1CSC(=Nc2ccc(C)cc2)N1C(=O)CN1C(=O)NC2(CCCC2)C1=O (configuration not stated)	2.6µM*	.	0.56µM*	17µM*	?	0.79µM*
C=CCn1c(=O)c2ccccc2n2c(SCC(=O)Nc3sc(C(=O)N(CC)CC)c(C)c3C(=O)OCC)nnc12	0%	-19%	4%	-5%	21µM*	0%
CC(C)Oc1ccc(CNS(=O)(=O)c2ccc3c(c2)C(C)(C)C(=O)N3C)cc1	.	.	.	-2%	.	.
CC(=O)Nc1ccc(-c2csc(NC(=O)CCCc3cccs3)n2)cc1	-11%	-28%	3%	-13%	18µM*	-3%
CC(=O)Nc1cccc(NC(=O)Nc2cccc(F)c2)c1	9%	.	5%	9.5µM*	18%	3%
O=[N+]([O-])c1ccc(N/N=C\c2cccn2-c2ccccc2)nc1	-6%	-54%	-5%	-2%	1%	-4%
Cc1ccc(-n2nc(C(=O)N3CCCCC3)c(=O)n(C)c2=O)cc1	.	.	.	1%	.	.
Cc1ccc(NC(=O)c2cnccn2)nc1	0%	.	23%	9.5µM*	11%	10%
Cc1nonc1NC(=O)c1oc2ccc(F)cc2c1C	14%	.	?	-1%	?	?
Cc1ccc2nc(-c3cccnc3)cc(C(=O)N3CCN(c4ccc([N+](=O)[O-])cc4)CC3)c2c1	-6%	-16%	-6%	?	?	-12%
O=[N+]([O-])c1nn(-c2ccc3c(c2)OCCO3)n(O)c1=NC1CCCCCC1	?	-5%	19%	17µM*	?	?
Cn1c(SCc2ccccc2F)nnc1-c1ccccn1	?	11µM*	4µM*	?	?	2.2µM*
O=c1[nH]c(O)c(/C=C2\C=Nc3ccccc32)[nH]1	?	.	-8%	?	?	1%
CN1CCN(c2ccc(-c3cccc(NC(=O)COc4ccc(Cl)cc4Cl)c3)nn2)CC1	0.65µM*	.	?	0.48µM*	?	?
O=C(Nc1scc(-c2ccccc2)c1C(=O)O)c1ccc(F)cc1	5%	.	29%	12µM*	?	?
CCOC(=O)/C(=N\Nc1ccccc1)S(=O)(=O)c1ccccc1	1%	-6%	8%	-8%	?	9%
SMILES	ELG1 genotox	SMN2 splice enh	NPC1 prom act	FLuc modulator	ELG1 DNA repair	Rab9 prom act
Cc1[nH]n(-c2ccccc2)c(=O)c1N=Nc1cccc(C(=O)O)c1	?	.	?	0.27µM*	?	1.1µM*
CCc1ccc(S(=O)(=O)c2nnn3c2nc(NCCc2ccccc2)c2sccc23)cc1	.	.	.	51%	.	.
CCCCC(=O)Nc1cccc(C(=O)Nc2ccccc2C(=O)O)c1	-4%	.	-2%	17µM*	-14%	4%
CCOC(=O)C1CCN(C(=O)c2ccc3c(c2)sc2nc(-c4ccccc4)cn23)CC1	.	.	.	5%	.	.
N#CC1(C#N)CC(C=O)=C(N)C1(C#N)CC(=O)C12CC3CC(CC(C3)C1)C2 (configuration not stated)	-7%	-6%	-4%	-4%	16µM*	-11%
Nc1nn(-c2ccccc2)c(N)c1N=Nc1cccc(F)c1	6.5µM*	.	?	4.3µM*	?	?
O=C(O)CC(C(=O)O)N1C(=O)/C(=C/C=C/c2ccco2)SC1=S (configuration not stated)	-1%	.	-1%	12µM*	-2%	0%
Cc1cc(C(=O)Nc2ccc3c(c2)OCO3)no1	-19%	.	0%	-5%	-23%	1%
O=C(Nc1ccc(N=Nc2ccccc2)c(NC(=O)C2CCCO2)c1)C1CCCO1 (configuration not stated)	-10%	-16%	-2%	-14%	9.2µM*	-3%
CN(C)c1ccc(NC(=O)Cn2c(SCc3ccc(F)cc3)nc3cccnc32)cc1	.	.	.	-5%	.	.
C/C(=N\NC(=O)c1ccc(Br)cc1)C1C(=O)c2ccccc2C1=O	-7%	-21%	16%	?	-2%	21%
COC(=O)c1ccccc1NC(=O)Cn1c(=O)n(-c2ccc(C)cc2)c(=O)c2ccccc21	.	11%	.	2%	.	.
CCC(=O)Nc1cccc(NC(=S)NC(=O)c2ccc(Cl)cc2)c1	15%	?	?	-20%	?	3.5µM*
Cc1sc(NC(=S)NC(=O)C(C)(C)C)c(C(N)=O)c1C	?	?	?	4.8µM*	?	?
COc1cc(SC)ccc1C(=O)Nc1ccc2c(c1)OCO2	2.6µM*	11µM*	0.89µM*	1.3µM*	?	1.6µM*
Cc1ccnc(SCC(=O)c2ccc(Br)cc2)c1C#N	12%	14µM*	3.5µM*	21µM*	?	2.8µM*
CCOc1ccccc1NC(=O)Cn1c(=O)n(-c2ccc(Cl)cc2)c(=O)c2oc3ccccc3c21	.	.	.	-5%	.	.
